GDH-TPI inh = GDH-TPI coupling enzyme inhibitors, primary screen, artefact control for M. tuberculosis FBA inhibitor project, biochemical, absorbance, full deck; inhibition, % at 4.8 µM; AID 588335, 2011; GDH-TPI coupled enzyme counterscreen, NADH absorbance; hit rate 1.2% among 360,000; in the data active = inhibition above about 30%;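 also: 0% = DMSO wells and 100% = wells lacking the enzyme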
PrP UTR inh = inhibition of PrP 5' UTR reporter expression; inhibition, % (test concentration not listed); cell-based PrP 5' UTR mRNA reporter, plate reader; hit rate 0.35% among 340,000; in the data active = inhibition above about 52%; also: 0 = median of the neutral control wells
PfHsp40 yeast = rescue of yeast from PfHsp40 toxicity, primary screen, S. cerevisiae, ATP luminescence. S. cerevisiae expressing PfHsp40, growth rescue. hit rate 0.68% among 340,000. growth rescue, % at 12.5 µM. AID 504582, 2011; in the data active = growth rescue above about 28%, passing the limit was not always enough;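 also: yeast W303a lacking pdr1 and pdr3 grown in galactose medium; growth measured after three days at 30 °C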
BJeLR lethal = MLPCN primary cell-based screen for lethality selective to Ras in HRASV12 cells | inhibition, % (concentration not given with the values) | BJeLR (HRASV12) viability, CellTiter-Glo ATP luminescence, 48 h | hit rate 0.17% among 300,000; in the data active = inhibition above about 50%
Mtb FBA inh = Mtb FBA enzyme inhibitors, primary screen, biochemical, fluorescence, strain H37Rv | Fructose-bisphosphate aldolase (Mycobacterium tuberculosis (strain ATCC 25618 / H37Rv)), … | purified M. tuberculosis FBA, fluorescence read-out | inhibition, % at 1 µM | hit rate 2.3% among 360,000 | AID 588726, 2011; in the data active = inhibition above about 27%;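 also: 0% = vehicle and 100% = reference inhibitor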
Target sequence (P9WQA3 whole entry, looked up): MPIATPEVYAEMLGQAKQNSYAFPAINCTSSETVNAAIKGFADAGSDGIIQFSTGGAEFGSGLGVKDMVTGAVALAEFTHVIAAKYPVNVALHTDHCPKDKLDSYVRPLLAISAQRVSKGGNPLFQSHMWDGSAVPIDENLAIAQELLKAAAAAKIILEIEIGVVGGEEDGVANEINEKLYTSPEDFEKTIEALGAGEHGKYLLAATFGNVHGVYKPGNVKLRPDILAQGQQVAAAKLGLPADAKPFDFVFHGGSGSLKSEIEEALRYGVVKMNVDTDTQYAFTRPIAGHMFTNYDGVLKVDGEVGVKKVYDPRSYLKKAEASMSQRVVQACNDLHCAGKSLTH
PrPC surface inh = inhibitors of human cell surface prion protein PrPC, primary screen, cell-based, TR-FRET; TR-FRET read-out; hit rate 0.43% among 370,000; inhibition, % at 13.8 µM; in the data active = inhibition above about 24%; also: 0% = median of the test wells and 100% = reference compound wells
Starred values were filed as active, the others as inactive; . = not tested or not shown; + = active, no number. The list is not random: actives were taken first. Their share in the collection is about 4.5%.

SMILES	GDH-TPI inh	PrP UTR inh	PfHsp40 yeast	BJeLR lethal	Mtb FBA inh	PrPC surface inh
Cn1c(=O)[nH]c2c(Br)nccc21	.	.	.	.	.	3
COc1cccc(CN2CCN(Cc3cc(OC)c(OC)c(OC)c3)CC2)c1OC	4	-7	-2	-3	2	5
O=C(O)CC1(CC(=O)Nc2cc3ccccc3cn2)CCCCC1	-6	.	.	-11	8	7
CCOC(=O)N1CCN(S(=O)(=O)c2ccc(C(=O)NNc3nc4cc(C)cc(C)c4s3)cc2)CC1	5	1	323*	11	1	.
CC(CCC(C)C(C)(C)C)[C@@H]1CC[C@H]2C3C[C@H](OS(O)(=S)=S)[C@H]4C[C@H](OS(O)(=S)=S)[C@@H](OS(O)(=S)=S)C[C@]4(C)[C@H]3CC[C@]12C (stereo not given in full) (tested in a mixture with another compound)	7	-20	104*	.	1	.
O=[N+]([O-])c1ccc(NN=Cc2cccc([N+](=O)[O-])c2)cc1	8	-42	-1	.	-13	-4
N/C(Cc1cccc2ccccc12)=N\OC(=O)c1ccc(Br)o1	.	.	.	.	.	-4
Cc1ccc2nc(N/N=C/c3ccccc3C#N)nc(-c3ccccc3)c2c1	22	-15	5	-4	1	.
CCOC(=O)[C@]12CCCC=C1N(CCCOC)C(=O)[C@@H]2CC(=O)NCC12CC3CC(CC(C3)C1)C2	.	.	.	.	.	-1
O=C(O)C1CCCC[C@H]1C(=O)Nc1ncc([N+](=O)[O-])s1 (stereo not given in full)	31*	-8	0	.	-1	-42
C[n+]1ccccc1/C=C1\Sc2ccccc2N1CCO	1	-14	-2	-2	-4	-15
CCC1C(=O)N(C)CCc2ccccc21 (stereo not given)	9	-14	-1	-5	1	5
CCOC(=O)c1sc(=NC(=O)c2ccco2)n(C)c1C	38*	-103	0	.	1	3
CC12CC3(C)CC(C)(C1)CC(NC(=O)N1CCCC1)(C2)C3	7	9	310*	3	0	4
Cc1ccc2nc(-c3ccc(NS(=O)(=O)c4ccc(F)cc4)cc3)sc2c1	37*	-90	1	-1	+	8
Cc1ccc(N=Cc2cc(Cc3ccccc3Cl)cc([N+](=O)[O-])c2O)c(O)c1	7	-16	83*	-4	-11	.
Cc1nc2ccc(NC(=O)c3cccc(S(=O)(=O)N4CC(C)OC(C)C4)c3)cc2s1 (stereo not given)	9	-12	0	-2	1	16
COc1ccc(-c2cc3ncc(C(C)=O)c(C)n3n2)cc1	0	-85	53*	-3	1	0
O=c1c2oc3ccccc3c2[nH]c(=S)n1-c1ccc(F)cc1	33*	-9	0	5	3	19
OC[C@@H]1CN(Cc2ccccc2)C[C@H](n2cnc3c(Nc4ccccc4)ncnc32)O1	-1	.	.	.	26	7
Cn1c(O)c(N=NC(=N)N)c2ccccc21	40*	-4	1	-1	-2	-8
Cc1cccc(Oc2nc3ccccn3c(=O)c2/C=C(\C#N)C(=O)NC2CCS(=O)(=O)C2)c1 (stereo not given)	3	-13	0	5	18	-7
COc1cccc(NC(=O)CN(C)C(=O)c2cccnc2Nc2cccc(C(F)(F)F)c2)c1	-2	-23	299*	.	-3	.
O=Nc1c(O)n(Cc2ccc(Cl)c(Cl)c2)c2ccccc12	-4	-3	259*	-7	-1	-5
OC(Cn1cncn1)(Cn1cncn1)c1ccc(F)cc1F	-1	-2	179*	-3	2	-2
SMILES	GDH-TPI inh	PrP UTR inh	PfHsp40 yeast	BJeLR lethal	Mtb FBA inh	PrPC surface inh
COc1ccc(-n2c(SC/C=C/c3ccccc3)nnc2-c2cccs2)cc1	.	.	.	.	.	16
CCN(C(=O)c1cc2c(s1)-c1ccccc1OC2)c1cc(OC)ccc1OC	21	-21	14	-8	2	0
CCn1cc(/C=C(\NC(=O)c2ccccc2)C(=O)NCCCN2CCOCC2)c2ccccc21	40*	-22	-1	-3	-2	-9
Cc1ccc(S(=O)(=O)Nc2ccccc2C(=O)NCC2CCCO2)cc1 (stereo not given)	.	.	.	-2	.	1
O=C(O)c1ccc2cc(-c3ccccc3)[nH]c2c1	23	-6	5	-2	+	-7
COc1cccc(-c2nn(C)c3sc(C(=O)NCc4ccco4)cc23)c1	17	-8	0	3	48*	7
COC(=O)c1ccc(/C=N/NC(=O)c2cccc(F)c2)cc1	25	-58	1	0	0	.
O=C(CSc1ccc(-c2ccccn2)nn1)NCc1ccc(F)cc1	0	-16	248*	14	0	-1
Cc1cccc(Cn2cc(CN3CC(N(C)CCCOC(=O)c4cc(C)cc(C)c4)CS3(=O)=O)nn2)c1 (stereo not given)	.	.	.	.	.	-3
CCCCn1c(NC(=O)c2ccccc2Cl)c(C#N)c2nc3ccccc3nc21	4	-22	1	6	26	3
Cc1ccc(C(=O)N/N=C/c2c[nH]c3ccccc23)o1	31*	-2	0	-8	-3	4
CC[C@@H]1C(c2ccccc2)=NN(c2ccc(Br)cc2)[C@H]1C(=O)N1CCOC1=O	13	-25	8	.	18	5
Cc1ccccc1NC(=O)CNC(=O)c1ccc(C(F)(F)F)cc1	7	-7	-1	-1	0	2
CCCC[C@H]1C2CC(OC(=O)Nc3ccc4c(c3)OCO4)C(C2)[C@H]2CCCCN21 (stereo not given in full)	.	.	.	.	.	-1
COc1cc(NC2c3ccccc3C(=O)N2Cc2ccccc2Cl)cc(OC)c1 (stereo not given)	5	-6	0	-1	3	10
COc1ccccc1/C=N/NC(=O)c1nnn(-c2nonc2N)c1-c1cccs1	43*	6	2	-3	4	.
CN[C@H]1C[C@H]2O[C@@](C)([C@H]1OC)n1c3ccccc3c3c4c(c5c6ccccc6n2c5c31)C(=O)NC4	.	.	.	107*	.	.
COc1ccc(C2NN=C(c3ccc(C)cc3)S2)cc1 (stereo not given)	5	-79	0	10	11	3
O=c1c2c3c(sc2n(CCN2CCOCC2)c(=O)n1C1CCCCC1)CCCCC3	.	.	.	.	.	14
Cc1cc(N2CCC[C@@H]2C)nc2ccccc12	.	.	.	.	.	-7
CN(C)CCNC(=O)c1onc(CSc2ccc(F)cc2)c1C(=O)NCCN(C)C	11	-33	34*	6	-1	7

From PubChem
